# Screens deposited in PubChem BioAssay by National Center for Advancing Translational Sciences (NCATS).
# Shown are actives, neighbours in structure and some others; about 2.5% of the full set was active somewhere.
# L3MBTL1 block – qHTS Assay for the Inhibitors of L3MBTL1; actives 0.66% (n = 230,000); Potency, µM (highest dose often 57.1 µM), for the others: top-dose activity, negative = inhibition, most hits filed as inhibitors; AlphaScreen L3MBTL1–H3K9me1 peptide binding; Lethal(3)malignant brain tumor-like protein 1 (Homo sapiens), Q9Y468; AID 485360, 2010; note: % is set by controls: 0 for no effect and ±100 for the full control effect; nearly all actives have a fitted effect of over 60% in size
#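 Displacement of a biotinylated histone H3(1-15) peptide monomethylated at Lys9 (75 nM) from L3MBTL1 (50 nM) was measured by AlphaScreen after a 30 min room-temperature compound incubation; cefsulodin titration served as intraplate control.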
# POLK inh – qHTS for Inhibitors of Polymerase Kappa; DNA polymerase kappa (Homo sapiens), Q9UBT6; purified Pol kappa, fluorescent DNA synthesis assay, 10 min; Potency, µM (titrated, usually from 107 µM), for inactives: at the top dose activity, negative = inhibition, actives largely listed as inhibitors; actives 0.53% (n = 400,000); note: % is set by controls: 0 for no effect and ±100 for the full control effect
#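 50 nM final substrate added after 15 min RT preincubation of 10 nM Pol kappa with compound; fluorescence read at 0 and 10 min.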
# WRN inhibitor – qHTS for Inhibitors of WRN Helicase; WRN helicase unwinding, fluorescent forked duplex, kinetic; Potency, µM (top dose mostly 114 µM), for the others: top-dose activity change, negative = inhibition, most hits filed as inhibitors; actives 0.46% (n = 360,000); note: % is set by controls: 0 for no effect and ±100 for the full control effect; nearly all actives have a fitted effect of over 55% in size
#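 Enzyme (20 nM final) and test compound sit together 15 min at room temperature before substrate addition. Substrate is a single-forked duplex oligonucleotide (100 nM) labelled with fluorophore and quencher, with 2 mM ATP; helicase unwinding raises red fluorescence, read kinetically.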
# POLB inh – qHTS Assay for Inhibitors of DNA Polymerase Beta. Potency, µM (doses to about 114 µM), inactives show at the highest dose activity change, negative = inhibition, most hits filed as inhibitors. Pol beta primer extension/strand displacement, fluorescence kinetic. P06746. actives 1.3% (n = 340,000); note: % is set by controls: 0 for no effect and ±100 for the full control effect
#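 10 nM enzyme + cpd, 15 min RT; start with substrate 50 nM final; read 0 min and after 10 min RT. Corrected, normalized data; 4-parameter Hill curve fit.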
# Pol iota inh – qHTS for Inhibitors of Polymerase Iota; DNA polymerase iota (Homo sapiens), Q9UNA4; Pol iota fluorescent replication assay, 10 min; Potency, µM (highest dose often 115 µM), inactives show at the top dose activity, negative = inhibition, usual class: inhibitors; actives 1% (n = 390,000); AID 588590, 2011
#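 Pol iota at 10 nM preincubated 15 min with compounds at room temperature; reaction started with fluorescent substrate, 50 nM final. Fluorescence read kinetically at 0 and 10 min; buffer-only wells as negative control.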
# Pol eta inh – qHTS for Inhibitors of Polymerase Eta. recombinant Pol eta, fluorescent DNA replication assay. Potency, µM (highest dose often 114 µM), inactives show top-dose activity change, negative = inhibition, actives largely listed as inhibitors. actives 1.2% (n = 390,000); note: % is set by controls: 0 for no effect and ±100 for the full control effect
#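 Pol eta at 10 nM preincubated with compounds 15 min at room temperature; reaction started with fluorescent substrate (50 nM final) and read kinetically at 0 and 10 min.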
# * = called active by the depositor; ? = inconclusive; nt = no result given; ! = not active in a repeat; [ ] = another dose, or the depositor's remark. Calls come from the whole dose curve; as a rule, active = well fitted curve in the direction sought with a large enough effect; inconclusive = small, poorly fitted or top-dose-only effect, or another doubt; inactive = no such curve, though single readings can be large; an effect the other way counts as inactive or inconclusive. Potency is the fitted concentration of half-maximal effect.
SMILES,L3MBTL1 block,POLK inh,WRN inhibitor,POLB inh,Pol iota inh,Pol eta inh
COC(=O)c1ccc(=O)c2nc3/c(=C/O)c(O)cc(=O)c3[nH]c12,nt,14µM*,?,?,?,28µM*
CCOC(=O)N1CCN(C(=O)c2ccc(Cl)nc2)CC1,nt,-3%,0%,-12%,31%,-7%
O=C(NNC(=O)c1cc2cc3ccccc3nc2s1)c1cccc(C(F)(F)F)c1,-3%,?,-35%,22µM*,?,?
COc1cc2nc(C3CCC3)nc(N3CCN(c4ccccc4OC)CC3)c2cc1OC,28µM*,-17%,-5%,-18%,-14%,-23%
CCc1nnc(NC(=O)CSc2ccc(-c3cccs3)nn2)s1,nt,-7%,-1%,2%,41%,-4%
Cc1ccc(OCC(=O)c2ccc(Cl)s2)c([N+](=O)[O-])n1,-30%,?,-25%,25µM*,?,?
N/C(=N\OC(=O)c1cccc2ccccc12)c1cccc([N+](=O)[O-])c1,-3%,-31%,-15%,50µM*,?,-9%
Cc1ccc2oc(C(=O)NCCC3CCCCO3)c(C)c2c1 (stereo not given),nt,8%,-1%,1%,45%,-10%
O=C(O)c1ccc(CN2C(=O)c3cccc4c([N+](=O)[O-])ccc(c34)C2=O)cc1,nt,-6%,8%,?,?,22µM*
O=C(N/N=C/c1ccc(OC(=O)c2cccs2)cc1)c1ccc(F)cc1,5%,-17%,-7%,18µM*,9%,?
O=C(N/N=C\c1cccnc1)c1cc(-c2ccc(Cl)s2)[nH]n1,15%,-39%,?,14µM*,?,?
Cc1ccc(NC(=S)NCCCN2CCOCC2)cc1,-5%,-17%,7%,1%,18%,-14%
Cc1ccc2c(c1)C(=O)OC(C(=O)Nc1ccc(C(=O)O)cc1)C2 (stereo not given),nt,-24%,nt,11%,89µM*,-1%
CCCOc1cc(N)ccc1C(=O)OCCN(CC)CC,0%,-21%,2%,nt,-3%,-16%
CC[n+]1c(/C=C/N(C)c2ccccc2)n(-c2ccccc2)c2ccc(-c3nc4ccccc4s3)cc21,-2%,21µM*,?,-20%,136%,?
Cc1ccc(Cn2c(C3CCCN3c3nc(-c4cc(Cl)c(N)c(Cl)c4)cs3)nc3cc(C(=O)NCCCO)ccc32)cc1 (stereo not given),nt,-11%,-8%,nt,45µM*,-12%
CCOC(=O)CCSCC(=O)Nc1nnc(C)s1,10%,3%,-2%,9%,-19%,-6%
C[N+](C)(C)CCOP(=O)(O)OP(=O)([O-])OC[C@H]1O[C@@H](n2ccc(N)nc2=O)[C@H](O)[C@@H]1O,-4%,2%[60.1 µM],nt,39%,10%,-19%
CCC(=O)c1ccc(OCC(=O)N2CCCC2)c(OC)c1,?,5%,7%,22µM*,5%,-11%
COc1ccc(/C=C\c2nc(O)c([N+](=O)[O-])c(=O)[nH]2)cc1O,nt,-8%,?,23%,12%,-14%
Nc1nonc1C(=O)N/N=C/c1ccc(Br)o1,15%,1%,7%,2%,67%,-22%
COC(=O)c1sc(S(=O)(=O)Nc2c(C)nn(C)c2C)c(C(=O)OC)c1C,?,-9%,4%,nt,-12%,-26%
O=C(CCC(=O)Nc1ccccc1)N/N=C/c1ccncc1,23%,9%,8%,20µM*,9%,7%
O=c1c([N+](=O)[O-])c(O)c2cccc3c2n1CCC3,nt,?,-12%[11.6 µM],35µM*,-86%,50µM*
Cc1ccc(C)n1-c1sccc1C(=O)O,nt,0.89µM*,3.2µM*,4µM*,-99%,-98%
O=C(O)c1cc([N+](=O)[O-])ccc1N1CCCCC1,7%,-13%,0%,0%,-2%,-13%
